In PubChem BioAssay:
The source made the active and inactive calls.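 The calls were made as follows, unless noted: active = Her2 level under about 52% in both replicate screens, with viability over 70% of control (limit read from the data); inconclusive = Her2 under the limit in one screen only, or viability under 70%; inactive = Her2 level above the set limit.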

target: Receptor tyrosine-protein kinase erbB-2 (Homo sapiens) (UniProt P04626); assay: reducers of endogenous Her2 protein level, primary screen, SKBR3 breast tumor cells, AlphaScreen, ATP viability (AID 461); conditions: 18-24 h, at 10 µM, active compounds read low;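 also: lower value means less Her2 protein in the cells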
Sequence (P04626 whole entry, looked up): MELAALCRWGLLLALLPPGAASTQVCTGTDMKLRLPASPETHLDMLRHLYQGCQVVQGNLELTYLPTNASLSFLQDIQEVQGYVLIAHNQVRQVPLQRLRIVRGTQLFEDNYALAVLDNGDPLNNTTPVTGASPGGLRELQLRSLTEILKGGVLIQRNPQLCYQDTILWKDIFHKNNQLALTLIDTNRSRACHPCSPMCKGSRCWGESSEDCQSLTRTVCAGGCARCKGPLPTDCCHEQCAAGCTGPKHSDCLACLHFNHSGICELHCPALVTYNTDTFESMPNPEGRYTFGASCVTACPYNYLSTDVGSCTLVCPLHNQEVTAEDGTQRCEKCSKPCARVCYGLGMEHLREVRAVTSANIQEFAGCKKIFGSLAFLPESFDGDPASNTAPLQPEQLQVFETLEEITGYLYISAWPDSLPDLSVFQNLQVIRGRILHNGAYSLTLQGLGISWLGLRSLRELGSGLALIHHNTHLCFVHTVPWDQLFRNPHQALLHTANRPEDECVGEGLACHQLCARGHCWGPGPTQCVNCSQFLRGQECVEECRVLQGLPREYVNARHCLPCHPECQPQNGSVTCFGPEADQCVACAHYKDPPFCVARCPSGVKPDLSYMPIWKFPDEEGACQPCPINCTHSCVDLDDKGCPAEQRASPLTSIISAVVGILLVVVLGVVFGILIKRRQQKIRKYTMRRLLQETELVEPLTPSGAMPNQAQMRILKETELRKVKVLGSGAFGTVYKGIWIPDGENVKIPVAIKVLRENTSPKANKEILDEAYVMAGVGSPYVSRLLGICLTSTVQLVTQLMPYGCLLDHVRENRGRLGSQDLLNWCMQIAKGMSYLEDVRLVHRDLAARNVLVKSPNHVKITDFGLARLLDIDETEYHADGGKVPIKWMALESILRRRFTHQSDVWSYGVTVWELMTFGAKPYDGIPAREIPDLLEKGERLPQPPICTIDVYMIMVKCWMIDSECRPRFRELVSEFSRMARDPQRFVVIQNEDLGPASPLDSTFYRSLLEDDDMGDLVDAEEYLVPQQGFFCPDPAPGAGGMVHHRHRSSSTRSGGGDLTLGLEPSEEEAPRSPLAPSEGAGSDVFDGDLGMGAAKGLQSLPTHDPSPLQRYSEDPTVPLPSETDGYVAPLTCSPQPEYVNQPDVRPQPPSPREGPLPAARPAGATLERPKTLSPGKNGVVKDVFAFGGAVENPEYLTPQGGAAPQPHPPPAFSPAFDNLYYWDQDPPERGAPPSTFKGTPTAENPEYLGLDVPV

Compound	Her2 level
CC(=O)Nc1ccc(S(=O)(=O)N2CCN(C(C)CCc3ccccc3)CC2)cc1 (stereo not given)	98.5% (inactive)
COc1ccc(NC(=O)Nc2cc(C)ccc2OC)cc1	109% (inactive)
O=C(CNS(=O)(=O)c1ccc(Br)s1)N1CCCC1	115% (inactive)
Cn1c(=N)n(CC(=O)O)c2ccccc21	100% (inactive)
CC(C)(C)Nc1nc(OCC(F)(F)F)nc(OCC(F)(F)F)n1	89% (inactive)
COc1cc(CC(=O)Nc2ncc(C)s2)cc(OC)c1OC	96% (inactive)
Cc1ccc(NC2=NC3(CCCCC3)N=C(N)N2)c(C)c1	96% (inactive)
C=CCSc1nnc(-c2ccccc2NC(C)=O)c(=O)[nH]1	105% (inactive)
CC1CCN(CCCNC(=O)c2cn(C)c3ccc(S(=O)(=O)N4CCCC4)cc3c2=O)CC1	80% (inactive)
C=CCOc1ccc(/C(O)=C2\C(=O)C(=O)N(CCOC)C2c2cccnc2)cc1 (stereo not given)	94.5% (inactive)
Cc1cccc(C(=O)N2CCC(n3nnc4cc(F)ccc43)CC2)c1	113% (inactive)
CC(C)Oc1ccc(N2CC(C(=O)Nc3ccccc3F)CC2=O)cc1 (stereo not given)	122% (inactive)
O=C(CSc1ncc(-c2ccc(F)cc2)[nH]1)N1CCCCC1	124% (inactive)
CCCNC(=O)Nc1ccccc1C(=O)Nc1ccc(OC)cc1	81% (inactive)
COc1ccccc1OCC(=O)NCC1CCCCC1	114% (inactive)
Cc1ccccc1NC(=O)CSc1nc(N)c(C#N)c(-c2cccs2)c1C#N	77% (inactive)
c1ccc(CCc2nc(-c3cccnc3)no2)cc1	73% (inactive)
COc1cc(NC2=CC(=O)CC(C)(C)C2)cc(OC)c1	133% (inactive)
Cc1ccccc1CN1CCN(CC(=O)NCc2ccccc2)C1=O	117% (inactive)
CCOC(=O)c1nnc(-c2ccccc2)o1	87.5% (inactive)

Compound	Her2 level
CCC(c1nnc(SCC(=O)NCC2CCCO2)n1Cc1ccccc1)N(C)C (stereo not given)	98% (inactive)
Cc1ccc(N2CC(C)Cn3c2nc2c3c(=O)n(CC(=O)OCc3ccccc3)c(=O)n2C)cc1C (stereo not given)	99.5% (inactive)
CCNC(=O)c1ccc(NS(=O)(=O)c2ccccc2)cc1	91% (inactive)
CCOc1ccc(-c2nc(C#N)c(N3CCCCCC3)o2)cc1	82% (inactive)
Cc1ccc(NS(=O)(=O)c2cn(C)cn2)cc1	88% (inactive)
Fc1ccccc1-c1nc(-c2ccccc2)no1	69% (inactive)
CCOC(=O)C1=C(C)NC(C)=C(C(=O)OCC)C1c1cc(N)ccc1OC(F)F	108% (inactive)
COc1ccccc1C1/C(=C(\O)c2c(C)nc3c(C)cccn23)C(=O)C(=O)N1CCCN(C)C (stereo not given)	79.5% (inactive)
CCOC(=O)C1CCCN(Cc2nc(N)nc(Nc3ccc(C)cc3)n2)C1 (stereo not given)	78% (inactive)
ON1C2CCCCC2N(O)C1c1c(F)c(F)c(F)c(F)c1F (stereo not given)	79% (inactive)
CCOc1ccc(CN2C(=O)c3ccccc3C2C(=O)NCc2cccnc2)cc1 (stereo not given)	96.5% (inactive)
CCOc1ccccc1NC(=O)CN(c1ccc(C)cc1)S(=O)(=O)c1c(C)noc1C	87% (inactive)
CCCOc1ccc([C@@H]2C3CN(C(=O)OCC)CC=C3C(C#N)=C(N)C2(C#N)C#N)cc1OC (stereo not given in full)	40% (active)
COc1ccc(C2=NOC(C(=O)NCc3ccc(F)cc3)C2)cc1OC (stereo not given)	87.5% (inactive)
COc1cc(C2CC(=O)NC3=C2C(=O)CC(C)(C)C3)ccc1O (stereo not given)	93.5% (inactive)
CCOc1ccc2[nH]c(=O)c(CN(Cc3nnnn3CCc3ccccc3)CC3CCCO3)cc2c1 (stereo not given)	89% (inactive)
Cc1cc(C)c2cc3c(ccn3C3OC[C@H](O)[C@H](O)[C@H]3O)cc2n1 (stereo not given in full)	105% (inactive)
N[C@@H](Cc1ccccc1)c1nnc2sc(SCc3ccccc3)nn12	84.5% (inactive)
CCC(C)NC(=O)C1(C)CCC(=O)N1Cc1ccccc1OC (stereo not given)	95% (inactive)
Cc1cc(Nc2ccc(C(=O)O)cc2)n2nc(C)nc2n1	96.5% (inactive)

test system: not listed separately; assay: SK-BR-3 cell growth inhibitors, pilot screen, 24 h, human (AID 572;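 active = viability at or below 10% of carrier control in both of two separate runs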;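 also: compound exposure lasted between 18 and 24 h rather than exactly 24 h; 100% = carrier-treated control wells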); conditions: SK-BR-3 viability, CellTiter-Glo luminescence, at 10 µM, active compounds read low

Compound	viability
CC(=O)Nc1ccc(S(=O)(=O)N2CCN(C(C)CCc3ccccc3)CC2)cc1 (stereo not given)	74% (inactive)
COc1ccc(NC(=O)Nc2cc(C)ccc2OC)cc1	101% (inactive)
O=C(CNS(=O)(=O)c1ccc(Br)s1)N1CCCC1	118% (inactive)
Cn1c(=N)n(CC(=O)O)c2ccccc21	108% (inactive)
CC(C)(C)Nc1nc(OCC(F)(F)F)nc(OCC(F)(F)F)n1	108% (inactive)
COc1cc(CC(=O)Nc2ncc(C)s2)cc(OC)c1OC	109% (inactive)
Cc1ccc(NC2=NC3(CCCCC3)N=C(N)N2)c(C)c1	114% (inactive)
C=CCSc1nnc(-c2ccccc2NC(C)=O)c(=O)[nH]1	106% (inactive)
CC1CCN(CCCNC(=O)c2cn(C)c3ccc(S(=O)(=O)N4CCCC4)cc3c2=O)CC1	90.5% (inactive)
C=CCOc1ccc(/C(O)=C2\C(=O)C(=O)N(CCOC)C2c2cccnc2)cc1 (stereo not given)	99% (inactive)
Cc1cccc(C(=O)N2CCC(n3nnc4cc(F)ccc43)CC2)c1	95% (inactive)
CC(C)Oc1ccc(N2CC(C(=O)Nc3ccccc3F)CC2=O)cc1 (stereo not given)	101% (inactive)
O=C(CSc1ncc(-c2ccc(F)cc2)[nH]1)N1CCCCC1	91% (inactive)
CCCNC(=O)Nc1ccccc1C(=O)Nc1ccc(OC)cc1	85% (inactive)
COc1ccccc1OCC(=O)NCC1CCCCC1	94.5% (inactive)
Cc1ccccc1NC(=O)CSc1nc(N)c(C#N)c(-c2cccs2)c1C#N	115% (inactive)
c1ccc(CCc2nc(-c3cccnc3)no2)cc1	86.5% (inactive)
COc1cc(NC2=CC(=O)CC(C)(C)C2)cc(OC)c1	77% (inactive)
Cc1ccccc1CN1CCN(CC(=O)NCc2ccccc2)C1=O	113% (inactive)
CCOC(=O)c1nnc(-c2ccccc2)o1	101% (inactive)

Compound	viability
CCC(c1nnc(SCC(=O)NCC2CCCO2)n1Cc1ccccc1)N(C)C (stereo not given)	98.5% (inactive)
Cc1ccc(N2CC(C)Cn3c2nc2c3c(=O)n(CC(=O)OCc3ccccc3)c(=O)n2C)cc1C (stereo not given)	86.5% (inactive)
CCNC(=O)c1ccc(NS(=O)(=O)c2ccccc2)cc1	124% (inactive)
CCOc1ccc(-c2nc(C#N)c(N3CCCCCC3)o2)cc1	138% (inactive)
Cc1ccc(NS(=O)(=O)c2cn(C)cn2)cc1	95% (inactive)
Fc1ccccc1-c1nc(-c2ccccc2)no1	85.5% (inactive)
CCOC(=O)C1=C(C)NC(C)=C(C(=O)OCC)C1c1cc(N)ccc1OC(F)F	78.5% (inactive)
COc1ccccc1C1/C(=C(\O)c2c(C)nc3c(C)cccn23)C(=O)C(=O)N1CCCN(C)C (stereo not given)	102% (inactive)
CCOC(=O)C1CCCN(Cc2nc(N)nc(Nc3ccc(C)cc3)n2)C1 (stereo not given)	99.5% (inactive)
ON1C2CCCCC2N(O)C1c1c(F)c(F)c(F)c(F)c1F (stereo not given)	89.5% (inactive)
CCOc1ccc(CN2C(=O)c3ccccc3C2C(=O)NCc2cccnc2)cc1 (stereo not given)	96% (inactive)
CCOc1ccccc1NC(=O)CN(c1ccc(C)cc1)S(=O)(=O)c1c(C)noc1C	133% (inactive)
CCCOc1ccc([C@@H]2C3CN(C(=O)OCC)CC=C3C(C#N)=C(N)C2(C#N)C#N)cc1OC (stereo not given in full)	88% (inactive)
COc1ccc(C2=NOC(C(=O)NCc3ccc(F)cc3)C2)cc1OC (stereo not given)	95.5% (inactive)
COc1cc(C2CC(=O)NC3=C2C(=O)CC(C)(C)C3)ccc1O (stereo not given)	89.5% (inactive)
CCOc1ccc2[nH]c(=O)c(CN(Cc3nnnn3CCc3ccccc3)CC3CCCO3)cc2c1 (stereo not given)	78.5% (inactive)
Cc1cc(C)c2cc3c(ccn3C3OC[C@H](O)[C@H](O)[C@H]3O)cc2n1 (stereo not given in full)	95% (inactive)
N[C@@H](Cc1ccccc1)c1nnc2sc(SCc3ccccc3)nn12	90% (inactive)
CCC(C)NC(=O)C1(C)CCC(=O)N1Cc1ccccc1OC (stereo not given)	100% (inactive)
Cc1cc(Nc2ccc(C(=O)O)cc2)n2nc(C)nc2n1	101% (inactive)
